The antibiotic and cytotoxicity screens of Wong et al. (2023)
Hit rate of the full screen: of about 39,000 compounds, about 3,300 (8.5%) were called active. Many of the other results were omitted from the sample, so actives are more common in it than they were.

Tested on: HepG2
Experiment: cytotoxicity call (relative viability < 0.9)
Conditions: 10 µM

Row | SMILES | cytotoxicity call
1 | C[C@H]1CCCCO[C@@H](CN(C)C(=O)Nc2ccc(F)cc2)[C@@H](C)CN([C@@H](C)CO)C(=O)c2cc(NS(=O)(=O)c3ccc(Cl)cc3)ccc2O1 | inactive
2 | C[C@H](CO)N1C[C@H](C)[C@@H](CN(C)S(=O)(=O)c2cccs2)OCCCC[C@H](C)Oc2ccc(NC(=O)Cc3ccccc3)cc2C1=O | inactive
3 | CC(C)CC(=O)N[C@H](C(=O)N[C@H](C(=O)N[C@@H](CC(C)C)[C@@H](O)CC(=O)N[C@@H](C)C(=O)N[C@@H](CC(C)C)[C@@H](O)CC(=O)O)C(C)C)C(C)C | inactive
4 | CO[C@H]1CN(C)C(=O)c2cc(NS(=O)(=O)CC(F)(F)F)ccc2OC[C@H](C)N(C(=O)c2ccc3c(c2)OCO3)C[C@H]1C | inactive
5 | Cc1noc(C)c1S(=O)(=O)N(C)C[C@@H]1OCCCC[C@@H](C)Oc2ccc(NC(=O)Nc3cccc4ccccc34)cc2C(=O)N([C@H](C)CO)C[C@@H]1C | inactive
6 | C[C@@H]1CCCCO[C@@H](CN(C)C(=O)NC2CCCCC2)[C@@H](C)CN([C@H](C)CO)C(=O)c2cc(NC(=O)Nc3ccc(F)cc3)ccc2O1 | inactive
7 | CO[C@@]12[C@@H]3N[C@@H]3CN1C1=C(C(=O)C(N)=C(C)C1=O)[C@@H]2COC(N)=O | active
8 | COc1cc(Nc2c(C#N)cnc3cc(OCCCN4CCN(C)CC4)c(OC)cc23)c(Cl)cc1Cl | active
9 | C[C@@H]1CCCCO[C@@H](CN(C)CC2CCCCC2)[C@@H](C)CN([C@@H](C)CO)C(=O)c2cc(NC(=O)CCC(F)(F)F)ccc2O1 | inactive
10 | C[C@@H]1CCCCO[C@H](CN(C)C(=O)Cc2ccccc2)[C@H](C)CN([C@@H](C)CO)C(=O)c2cc(NC(=O)NC3CCCCC3)ccc2O1 | inactive
11 | C[C@H]1CN([C@@H](C)CO)C(=O)c2cccc(NC(=O)NC3CCCCC3)c2O[C@@H]1CN(C)Cc1ccc(Oc2ccccc2)cc1 | inactive
12 | C#Cc1ccc([C@@H]2C=C(C(=O)N3CCN(Cc4ccc5c(c4)OCO5)CC3)O[C@H](OCC)[C@H]2CCCO)cc1 | inactive
13 | COc1ccc(NC(=O)N(C)C[C@H]2OCCCC[C@H](C)Oc3ccc(NC(=O)Nc4c(C)noc4C)cc3C(=O)N([C@H](C)CO)C[C@@H]2C)cc1 | inactive
14 | CC(=O)c1cccc(S(=O)(=O)N2[C@@H]3CC[C@@H](C3)[C@H]2c2nc3cccc(OCc4ccc(F)cc4)c3[nH]2)c1 | inactive
15 | COc1ccc(S(=O)(=O)N(C)C[C@@H]2OCCCC[C@@H](C)Oc3ccc(NS(=O)(=O)c4ccc(Cl)cc4)cc3C(=O)N([C@@H](C)CO)C[C@@H]2C)cc1 | inactive
16 | C[C@H]1CN([C@@H](C)CO)C(=O)c2cccc(NC(=O)Nc3ccc(C(F)(F)F)cc3)c2O[C@H]1CN(C)Cc1ccc(C(F)(F)F)cc1 | inactive
17 | COc1ccc(NC(=O)Nc2ccc3c(c2)CC(=O)N([C@@H](C)CO)C[C@@H](C)[C@@H](CN(C)Cc2ccc(Cl)c(Cl)c2)O3)cc1 | active
18 | C[C@@H]1CN([C@H](C)CO)C(=O)c2cc(NC(=O)C3CCCCC3)ccc2O[C@@H](C)CCCCO[C@H]1CN(C)C(=O)c1ccncc1 | inactive
19 | Cc1ccc(S(=O)(=O)Nc2ccc3c(c2)C(=O)N([C@@H](C)CO)C[C@@H](C)[C@H](CN(C)S(=O)(=O)c2cn(C)cn2)O3)cc1 | inactive

Row | SMILES | cytotoxicity call
20 | C[C@H]1CN([C@@H](C)CO)C(=O)c2cc(NC(=O)Cn3cnnn3)ccc2O[C@@H]1CN(C)S(C)(=O)=O | inactive
21 | COc1ccc(S(=O)(=O)Nc2ccc3c(c2)C(=O)N([C@@H](C)CO)C[C@@H](C)[C@@H](CN(C)C(=O)Nc2cccc4ccccc24)OCCCC[C@H](C)O3)cc1 | inactive
22 | Cc1ccc(S(=O)(=O)N(C)C[C@H]2OCCCC[C@@H](C)Oc3ccc(NC(=O)Cc4ccccc4)cc3C(=O)N([C@@H](C)CO)C[C@@H]2C)cc1 | inactive
23 | C[C@H](CO)N1C[C@H](C)[C@H](CN(C)Cc2ccc(Cl)c(Cl)c2)Oc2ccc(NS(=O)(=O)c3cccs3)cc2C1=O | inactive
24 | COC(=O)C1=C(C)NC(C)=C(C(=O)OC(C)(C)CN(C)CCC(c2ccccc2)c2ccccc2)[C@@H]1c1cccc([N+](=O)[O-])c1 | inactive
25 | COC(=O)c1c(CC[C@@H](CO)NC(=O)N2CCC[C@H]2Cn2cc(-c3ccccn3)nn2)oc(C(C)=O)c1C(=O)OC | inactive
26 | COc1ccc(CN(C)C[C@H]2OCCCC[C@H](C)Oc3ccc(NS(=O)(=O)c4ccc(F)cc4)cc3C(=O)N([C@@H](C)CO)C[C@@H]2C)cc1 | inactive
27 | COc1ccc([C@H]([C@@H](O)Cc2ccccc2)N(C/C=C/[C@@H](O)c2ccccc2)[C@@H](Cc2ccccc2)C(OC)OC)cc1 | inactive
28 | C[C@@H]1CN([C@@H](C)CO)C(=O)c2cc(C#CCN(C)C)cnc2O[C@@H]1CN(C)S(C)(=O)=O | inactive
29 | COc1ccc(-c2cc(=O)c3c(O)c(OC)c(OC)c(OC)c3o2)cc1OC | active
30 | C[C@@H](Oc1ccccc1Cl)c1nc2ccc(Cl)cc2[nH]1 | inactive
31 | COCCOC(=O)N1C(=O)[C@@]2(c3cc(C#CCCO)ccc31)[C@H](c1ccccc1OCCO)N1[C@H](c3ccccc3)[C@H](c3ccccc3)OC(=O)[C@H]1[C@@H]2C(=O)N1CCc2cc(OC)c(OC)cc2C1 | inactive
32 | CC(C)NC(=O)[C@@]1(c2ccc([N+](=O)[O-])cc2)CC(=O)N(CC23CC4CC(CC(C4)C2)C3)[C@@H]1c1ccc(CO)cc1I | active
33 | C[C@H](CO)N1C[C@H](C)[C@@H](CN(C)Cc2ccc(Cl)c(Cl)c2)OCCCC[C@H](C)Oc2ccc(NC(=O)Cc3ccccc3)cc2C1=O | active
34 | C[C@@H]1CCCCO[C@H](CN(C)S(=O)(=O)c2ccccc2)[C@H](C)CN([C@@H](C)CO)C(=O)c2cc(NC(=O)CCC(F)(F)F)ccc2O1 | inactive
35 | C[C@@H]1CCCCO[C@H](CN(C)C(=O)Cc2ccccc2)[C@@H](C)CN([C@H](C)CO)C(=O)c2cc(NS(=O)(=O)c3ccc(F)cc3)ccc2O1 | inactive
36 | O=C(O)CN(CCN(CC(=O)O)CC(=O)O)CCN(CC(=O)O)CC(=O)O | inactive
37 | COc1ccc(NC(=O)Nc2ccc3c(c2)C(=O)N([C@@H](C)CO)C[C@@H](C)[C@H](CN(C)S(=O)(=O)c2c(C)noc2C)OCCCC[C@@H](C)O3)cc1 | inactive
38 | CCCCCCCCCCCCCCCC(=O)CCO | inactive
